The panel holds about 79,000 compounds, 15% with a hit somewhere; the sample as a whole holds those more often. Values without a mark were called inactive. Activity calls are given as the source filed them. Rule as the data show it: active = growth inhibition above about 70%; inactive = the rest.

Data on 16 molecules can be found in PubChem BioAssay (NCI).

The nature of this assay: NCI Yeast Anticancer Drug Screen. Data for the mlh1 strain (AID 171).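 Also: 0% = growth of vehicle-treated control cultures of the same strain.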 The following applies: S. cerevisiae mlh1 strain growth inhibition; at 100.0 µM; hits give high values. An outline of the steps:
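Growth of the mutant yeast strain after compound exposure, expressed as inhibition relative to vehicle-only controls.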
Turning to `O=[N+]([O-])c1cc[n+]([O-])cc1`, the growth inhibition was 99% (active).

On to `CC1(C)CC(=O)C(/C=N/c2nc(-c3ccccc3)cs2)=C(O)C1`, for which the growth inhibition was 81% (active).

Regarding `Nc1nc(N)c2nc(CNc3ccc(C(=O)NC(CCC(=O)O)C(=O)O)cc3F)cnc2n1` (stereo unspecified), the growth inhibition was 46%.

As for `COC(=O)CC1(O)C(/C=C/c2ccccc2)C(C(=O)OC)C(=O)C(C(=O)OC)C1C(=O)OC` (stereo unspecified), the growth inhibition is 5%.

Turning to `CC(C)(C)c1ccc(NS(=O)(=O)c2ccc(N)cc2)cc1`, the growth inhibition is 48%.

Consider `CCN(CC)CCNc1ccc([N+](=O)[O-])c2nc3ccccc3c(N)c12`, for which the growth inhibition is 8%.

For the molecule `CCCCN(CCCC)C(=O)/C=C/c1ccccc1`, the growth inhibition was 85% (active).

As for `O=c1[nH]c(-c2ccccc2)nc2c1sc1nc3ccccc3n12`, the growth inhibition is -42%.

Regarding `O=[N+]([O-])c1ccc2c(c1)/C(=N/N=C1c3ccccc3Cc3ccccc31)c1cc([N+](=O)[O-])cc([N+](=O)[O-])c1-2`, the growth inhibition was 93% (active).

Regarding `CC(C)C(C)/C=C\C(C)C1CCC2C3=CC=C4CC(O)CCC4(C)C3CCC21C` (stereo unspecified), the growth inhibition is 10%.

Take `O=C1Nc2ccc(Br)cc2C1=Nc1ccc2c(c1)OCO2`: the growth inhibition was -27%.

Turning to `CCCCOCn1c(=O)[nH]c(=O)c2cc(Br)ccc21`, the growth inhibition is -62%.

Consider `Cc1ccc(S/C(=C\C(=O)O)c2ccccc2)cc1`, for which the growth inhibition was 38%.

Take `O=[N+]([O-])/C=C/c1cc(Cl)c(/C=C/[N+](=O)[O-])cc1Cl`: the growth inhibition is 92% (active).

As for `Cc1cc(S(=O)(=O)Nc2nnc3cnc4ccccc4n23)c(S)cc1Cl`, the growth inhibition is 43%.

In the case of `O=C(/C=C/c1cc(Cl)cc(Cl)c1O)c1cccc(O)c1`, the growth inhibition is 98% (active).
